According to PubChem BioAssay (Tox21):
Records with an inconclusive call do not appear. Calls of active or inactive are those of the source. The call rests on the fitted dose curve; in most records, active means well fitted curve in the direction sought with a large enough effect in the repeat runs; inconclusive means weak or mixed curves; inactive means no such curve, though single readings can be large; an effect the other way counts as inactive or inconclusive.

Legend:
[1] = qHTS RealTime-Glo MT Cell Viability Assay in HEK293 cells - 32 hour (AID 1224868); further: top concentration of the series differs between compounds; nearly all actives have a fitted effect of over 50% in size
In short: (§1)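 Cells + reagent dispensed (600 cells/well, HEK293) → 5 h at 37 C/5% CO2 → 23 nL compound in DMSO pinned → 40 h at 37 C → luminescence read at 0, 8, 16, 24, 32, 40 h.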

[2] = A CellTox Green Cytotoxicity Assay to monitor cytotoxicity in HEK293 cells - 0 hour (AID 1224869); further: nearly all actives have a fitted effect of over 50% in size
In short: (§2)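 Read-out: fluorescence of a cell-impermeant cyanine dye staining DNA of dead cells, proportional to cytotoxicity. HEK293, 600 cells/well with reagent, compound (23 nL DMSO) added after 5 h; reads at 0, 8, 16, 24, 32, 40 h.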

[3] = A CellTox Green Cytotoxicity Assay to monitor cytotoxicity in HEK293 cells - 40 hour (AID 1224871); further: nearly all actives have a fitted effect of over 45% in size
In short: as §2

[4] = qHTS RealTime-Glo MT Cell Viability Assay in HEK293 cells - 16 hour (AID 1224872); further: top concentration of the series differs between compounds; nearly all actives have a fitted effect of over 50% in size
In short: as §1

[5] = qHTS RealTime-Glo MT Cell Viability Assay in HepG2 cells - 8 hour (AID 1224873); further: nearly all actives have a fitted effect of over 55% in size
In short: (§3)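 HepG2 cells mixed with RealTime-Glo MT reagents (NanoLuc plus cell-permeant prosubstrate) were seeded at 600 cells/well, incubated 5 h at 37 C/5% CO2, then pinned with compounds in DMSO; nonlytic luminescence tracked viability during 40 h treatment.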

[6] = qHTS RealTime-Glo MT Cell Viability Assay in HEK293 cells - 40 hour (AID 1224874); conditions: RealTime-Glo luminescence, active compounds read low; further: nearly all actives have a fitted effect of over 50% in size
In short: (§4)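 Luminescence readout at each listed time point; HEK293, 600 cells/well, RealTime-Glo MT reagent added with cells; compounds pinned (23 nL in DMSO) after 5 h at 37 C; continuous culture at 37 C.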

[7] = A CellTox Green Cytotoxicity Assay to monitor cytotoxicity in HEK293 cells - 24 hour (AID 1224875); further: series mostly up to about 77 µM; nearly all actives have a fitted effect of over 45% in size
In short: as §2

[8] = qHTS RealTime-Glo MT Cell Viability Assay in HepG2 cells - 32 hour (AID 1224877); further: nearly all actives have a fitted effect of over 55% in size
In short: (§5)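 Real-time, nonlytic viability: 600 HepG2 cells/well mixed with NanoLuc enzyme plus prosubstrate; 5 h settle, compound (DMSO) added by pintool; luminescence monitored over 40 h at 37 C.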

[9] = A CellTox Green Cytotoxicity Assay to monitor cytotoxicity in HepG2 cells - 24 hour (AID 1224878); further: nearly all actives have a fitted effect of over 45% in size
In short: (§6)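 HepG2, 600 cells/well premixed w/ CellTox Green; 5 h settle, 37 C/5% CO2; pintool cpd add (DMSO); 37 C, 40 h; fluorescence read at 0, 8, 16, 24, 32, 40 h.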

[10] = A CellTox Green Cytotoxicity Assay to monitor cytotoxicity in HepG2 cells - 40 hour (AID 1224879); further: nearly all actives have a fitted effect of over 40% in size
In short: as §6

[11] = qHTS RealTime-Glo MT Cell Viability Assay in HEK293 cells - 0 hour (AID 1224880); further: top concentration of the series differs between compounds; nearly all actives have a fitted effect of over 45% in size
In short: as §4

[12] = A CellTox Green Cytotoxicity Assay to monitor cytotoxicity in HepG2 cells - 0 hour (AID 1224882); further: nearly all actives have a fitted effect of over 35% in size
In short: as §6

[13] = A CellTox Green Cytotoxicity Assay to monitor cytotoxicity in HEK293 cells - 8 hour (AID 1224884); further: nearly all actives have a fitted effect of over 35% in size
In short: as §2

[14] = qHTS RealTime-Glo MT Cell Viability Assay in HepG2 cells - 16 hour (AID 1224885); further: nearly all actives have a fitted effect of over 50% in size
In short: as §5

[15] = qHTS RealTime-Glo MT Cell Viability Assay in HEK293 cells - 8 hour (AID 1224887)
In short: as §4

[16] = A CellTox Green Cytotoxicity Assay to monitor cytotoxicity in HepG2 cells - 32 hour (AID 1224883); further: nearly all actives have a fitted effect of over 50% in size
In short: as §6

[17] = qHTS RealTime-Glo MT Cell Viability Assay in HEK293 cells - 24 hour (AID 1224886)
In short: as §1

[18] = qHTS RealTime-Glo MT Cell Viability Assay in HepG2 cells - 40 hour (AID 1224870); further: nearly all actives have a fitted effect of over 50% in size
In short: as §3

[19] = A CellTox Green Cytotoxicity Assay to monitor cytotoxicity in HEK293 cells - 32 hour (AID 1224881); further: nearly all actives have a fitted effect of over 40% in size
In short: as §2

[20] = A CellTox Green Cytotoxicity Assay to monitor cytotoxicity in HepG2 cells - 16 hour (AID 1224876); further: nearly all actives have a fitted effect of over 45% in size
In short: as §6
On the % scale 0 is the no-effect control and ±100 the full control effect.

O=Cc1ccc(C(=O)O)cc1
inactive: outcome [1] | outcome [2] | Potency [3] | outcome [4] | outcome [5] | max response [6] 0.978% | Potency [7] | outcome [8] | Potency [9] | Potency [10] | Potency [11] | Potency [12] | Potency [13] | outcome [14] | outcome [15]

N[C@H]1C(O)O[C@H](CO)[C@@H](O)[C@@H]1O (stereo partly drawn)
inactive: outcome [1] | outcome [2] | Potency [3] | outcome [5] | max response [6] -1.72% | Potency [7] | outcome [8] | Potency [9] | Potency [10] | Potency [11] | Potency [16] | Potency [13] | outcome [14] | outcome [17] | outcome [15]

O=C1Nc2ccccc2C1=O
inactive: outcome [2] | outcome [18] | Potency [3] | Potency [7] | outcome [8] | Potency [9] | Potency [10] | Potency [11] | Potency [19] | Potency [12] | Potency [13] | outcome [14]

C/C(=N\O)c1ccc(OCC(=O)N2CCCCC2)cc1
inactive: outcome [1] | outcome [2] | Potency [3] | outcome [4] | outcome [5] | Potency [7] | Potency [20] | outcome [8] | Potency [9] | Potency [10] | Potency [11] | Potency [19] | Potency [12] | Potency [16] | Potency [13] | outcome [14] | outcome [17] | outcome [15]

BrCCOc1ccccc1
inactive: outcome [1] | outcome [2] | Potency [3] | outcome [5] | max response [6] -4.49% | Potency [7] | Potency [20] | outcome [8] | Potency [9] | Potency [10] | Potency [11] | Potency [19] | Potency [12] | Potency [16] | Potency [13] | outcome [14] | outcome [17] | outcome [15]

CC(C)CC(O)Cc1ccccc1 (stereo not drawn)
inactive: outcome [1] | outcome [2] | outcome [4] | outcome [5] | max response [6] 1.47% | Potency [7] | outcome [8] | Potency [9] | Potency [10] | Potency [11] | Potency [19] | Potency [12] | Potency [16] | Potency [13] | outcome [14] | outcome [17] | outcome [15]

COC(=O)c1c(C)cc(O)c(C)c1O
inactive: outcome [2] | outcome [18] | Potency [7] | Potency [20] | outcome [8] | Potency [9] | Potency [10] | Potency [11] | Potency [19] | Potency [12] | Potency [16] | Potency [13] | outcome [14] | outcome [15]

Cc1cc(C)c(N)c(Cl)c1
inactive: outcome [1] | outcome [2] | outcome [4] | outcome [5] | Potency [7] | Potency [20] | outcome [8] | Potency [9] | Potency [10] | Potency [11] | Potency [19] | Potency [12] | Potency [16] | Potency [13] | outcome [14] | outcome [17] | outcome [15]

CCCC(=O)CC
inactive: outcome [1] | outcome [2] | Potency [3] | max response [6] 11.6% | Potency [7] | Potency [20] | outcome [8] | Potency [9] | Potency [10] | Potency [11] | Potency [19] | Potency [12] | Potency [16] | Potency [13] | outcome [14] | outcome [17] | outcome [15]

CC(C)(C)c1ccc(C(=O)CCCCl)cc1
inactive: outcome [1] | outcome [2] | outcome [5] | max response [6] -1.09% | Potency [7] | Potency [20] | outcome [8] | Potency [9] | Potency [10] | Potency [11] | Potency [19] | Potency [16] | Potency [13] | outcome [14] | outcome [17] | outcome [15]

CCC(C)SSC(C)CC (stereo not drawn)
inactive: outcome [1] | outcome [2] | Potency [3] | outcome [4] | outcome [5] | max response [6] 3.14% | Potency [7] | Potency [20] | outcome [8] | Potency [9] | Potency [10] | Potency [11] | Potency [12] | Potency [16] | outcome [14] | outcome [15]

O=C(OOC(=O)c1ccccc1)c1ccccc1
inactive: outcome [2] | outcome [18] | Potency [3] | outcome [5] | Potency [7] | Potency [20] | outcome [8] | Potency [9] | Potency [10] | Potency [19] | Potency [16] | Potency [13] | outcome [14]

CC/C=C\CCOC(=O)c1ccccc1
inactive: outcome [1] | outcome [2] | outcome [5] | Potency [7] | Potency [20] | outcome [8] | Potency [11] | Potency [12] | Potency [13] | outcome [14]
